Shown are actives, neighbours in structure and some others; about 5.4% of the full set was active somewhere.
ALOX15B inhib: blocks human 15-lipoxygenase 2 activity; O15296; purified 15hLO-2, xylenol orange hydroperoxide absorbance; Potency, µM (doses to about 57.1 µM), without a hit: top-dose activity change, negative = inhibition, actives largely listed as inhibitors; actives 0.56% (n = 110,000); also: potency is read from the fitted curve at half-maximal effect; nearly all actives have a fitted effect of over 60% in size
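Enzyme 50 nM, AA 45 uM, 25 mM Hepes pH 7.5 + 0.01% Triton X-100; cpd preinc 15 min RT, rxn 90 min RT; stop/detect with 200 uM XO + 300 uM Fe(II) in 50 mM H2SO4, 30 min; A573/A405.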
ALOX12 inhib: blocks human 12-lipoxygenase activity; P18054; purified 12-hLO, xylenol orange hydroperoxide absorbance; Potency, µM (titrated, usually from 57.1 µM), inactives show at the top dose activity change, negative = inhibition, usual class: inhibitors; actives 0.12% (n = 150,000); also: potency is read from the fitted curve at half-maximal effect; nearly all actives have a fitted effect of over 55% in size
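Purified human 12hLO (150 nM), preincubated 15 min with compound, then 40 uM arachidonic acid for 30 min, room temperature, Hepes pH 7.0 with 0.01% Triton X-100. Hydroperoxide detected by ferrous iron/xylenol orange; 573/405 nm absorbance ratio gives reaction progress.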
PNC inhibitor: blocks assembly of the perinucleolar compartment; PC3M PTB-GFP, PNC prevalence imaging, 16 h; hits give low values; activity change (PNC), negative = inhibition, % at 10 µM; actives 3.1% (n = 140,000);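 active = readout at or below -70, meaning at least 70% loss of cells showing the perinucleolar compartment, a nuclear body marking cancer cells; inconclusive = readout between -30 and a set limit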;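 also: plate controls were DMSO wells for no effect and camptothecin positive control wells for full effect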
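Read-out is percentage of cells bearing a perinucleolar compartment, from automated 20x imaging of fixed, Hoechst-stained PC3M PTB-GFP cells. Cells were seeded 4 h, then exposed 16 h to compound (23 nl of library stock) in duplicate plates.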
IMPase inh: IMPase inhibition in cells | 120,000 tested, under 10 active | inhibition (IP1 accumulation), % at 46.1 µM | AID 901 | CHO-M1 cells, IP1 accumulation, HTRF TR-FRET ratio; active = well fitted curve in the direction sought with a large enough effect in the signal ratio, not every such curve was filed as active; inconclusive = small, poorly fitted or top-dose-only effect, or a change in a side signal; inactive = no such curve, though single readings can be large or run the other way; the % refers to the signal ratio;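 also: cells stimulated with carbachol in lithium chloride buffer; plate controls were DMSO basal wells for no effect and reference inhibitor wells for full effect; higher means more IMPase inhibition seen as more IP1 and lower FRET ratio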
Target sequence (P97697 whole entry, looked up): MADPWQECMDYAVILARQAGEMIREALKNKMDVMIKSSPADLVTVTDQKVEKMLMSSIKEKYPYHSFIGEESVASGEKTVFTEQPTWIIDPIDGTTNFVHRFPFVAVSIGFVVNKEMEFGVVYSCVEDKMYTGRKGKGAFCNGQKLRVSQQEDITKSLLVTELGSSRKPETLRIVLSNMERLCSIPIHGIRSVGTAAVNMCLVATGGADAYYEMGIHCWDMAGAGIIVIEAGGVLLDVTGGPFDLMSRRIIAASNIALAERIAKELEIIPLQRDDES
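CHO-M1, 2000 cells/well, cultured 16–30 h; cpd up to 46 uM; carbachol (50 uM solution, stimulation buffer w/ 50 mM LiCl, pH 7.4), 30 min 37C; IP-One TR-FRET, 10 min RT; Ex 320/Em 665, 620; Hill-fit AC50.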
HPGD block: inhibitors of human 15-hydroxyprostaglandin dehydrogenase (HPGD) | purified HPGD, NADH fluorescence kinetic, PGE2 substrate | Potency, µM, for inactives: at the highest dose activity change, negative = inhibition, actives largely listed as inhibitors | actives 4.3% (n = 150,000); active = well fitted inhibition curve with a large enough effect, not every such curve was filed as active; inconclusive = small, poorly fitted or top-dose-only effect, or another doubt; inactive = no such curve, though single readings can be large or run the other way; also: potency is read from the fitted curve at half-maximal effect
Target sequence (P15428 whole entry, looked up): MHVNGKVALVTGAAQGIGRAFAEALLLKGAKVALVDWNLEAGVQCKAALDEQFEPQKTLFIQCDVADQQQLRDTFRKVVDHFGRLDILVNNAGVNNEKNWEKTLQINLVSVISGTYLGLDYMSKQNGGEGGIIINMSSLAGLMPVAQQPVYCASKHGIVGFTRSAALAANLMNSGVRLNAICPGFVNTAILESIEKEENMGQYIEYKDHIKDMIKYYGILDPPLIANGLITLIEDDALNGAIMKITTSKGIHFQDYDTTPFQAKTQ
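20 nM HPGD preincubated 15 min at room temperature with compound in 50 mM Tris-HCl pH 8, 0.01% Tween 20. Started with 1 mM NAD+ and 30 uM prostaglandin E2; NADH fluorescence (360/450 nm) read 5 times over 30-s intervals, last minus first.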
IMPase Li inh: membrane-permeable IMPase blocker, potentiated with lithium. CHO-M1 cells, IP1 TR-FRET (IP-One), carbachol + lithium. Potency, µM (top dose mostly 59.4 µM), inactives show at the top dose activity, negative = IMPase inhibition, most hits filed as inhibitors. actives 0.35% (n = 210,000). AID 1457;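 also: IP1 builds up when IMPase is blocked and the TR-FRET signal falls; potency is read from the fitted curve at half-maximal effect; plate controls were basal vehicle for no effect and high inhibitor control for full effect; nearly all actives have a fitted effect of over 50% in size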
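Steps: plate 2000 CHO-M1 cells per well and culture 16–30 h; add compound and lithium; incubate 30 min, 37C; add d2-IP1 tracer and Eu cryptate anti-IP1 antibody in lysis buffer; read after 10 min at room temperature.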
* = called active by the depositor; u = inconclusive; x = not tested or not shown; [ ] = dose if it differs, or a comment. Unless noted, calls follow the shape of the dose curve; as a rule, active = well fitted curve in the direction sought with a large enough effect; inconclusive = small, poorly fitted or top-dose-only effect, or another doubt; inactive = no such curve, though single readings can be large; an effect the other way counts as inactive or inconclusive. Unless noted, % is scaled to controls: 0 for no effect and ±100 for the full control effect.

SMILES	ALOX15B inhib	ALOX12 inhib	PNC inhibitor	IMPase inh	HPGD block	IMPase Li inh
COC(=O)CSc1nnc(C2COc3ccccc3O2)n1-c1ccccc1 (centres undefined)	-3%	-7%	19	1	6%	21%[38.3 µM]
O=C(O)c1ccc(NCc2ccncc2)cc1	4%	2%	9	-2	-10%	13%[38.3 µM]
Cc1nc(SCC(=O)Nc2nc3ccccc3s2)c(C#N)c(C)c1C	x	1%	16	x	28µM*	4%
CN1c2ccccc2C(C)(C)C12CC(c1cccc(S(=O)(=O)N3CCCC3)c1)=NO2 (centres undefined)	x	1%	-117*	x	-21%	0%
O=C(NCCn1ccc2ccccc21)c1ccc(Cl)cc1	x	x	x	3	x	x
N#CC1=C2SCN(Cc3ccccc3)CN2C(=O)CC1c1cccs1 (centres undefined)	u	-20%	-19	u	20µM*	11µM*
CN(C)c1ncc2nc(-c3ccccc3)c(=O)n(C)c2n1	-11%	x	x	x	x	-11%
Cc1cccc(C(=O)Nc2ccc3oc(-c4ccncc4)nc3c2)c1	x	x	x	-5	x	x
COc1cc(/C=C(\C#N)C(=O)c2ccc(O)c(O)c2)cc(I)c1O	-22%	u	x	6	18µM*	8%
Cc1ccc2nc(SC(C)C(=O)Nc3cccc([N+](=O)[O-])c3)[nH]c2c1 (centres undefined)	x	0%	-84*	x	u	3%
C1CNCCNCCCNCCNC1	x	-6%	-115*	x	-7%	-3%
Nn1c(Cc2cccc3ccccc23)nnc1SCc1c(Cl)cccc1Cl	x	-5%	-10	x	7.9µM*	16%
C[C@H](NC(=O)N1CCc2nc(-c3ccccc3)c3c(c2C1)CO[C@@H](C)C3)c1ccccc1	x	1%[11.4 µM]	x	x	-5%	5%
CCC(Oc1ccccc1)C(=O)Nc1nnc(C(F)(F)F)s1 (centres undefined)	-17%	4%	u	-10	-3%	-3%
CCOc1ccc(Cn2c3ccc(OC)cc3c3nc4ccccc4nc32)cc1	x	-1%	-89*	x	-15%	6%
CCOC(=O)c1cc(-c2ccccc2)n(CC(=O)NC(C)(C)C)c1C	x	x	x	x	x	14%
COc1cccc(-c2cc(=O)c3ccccc3o2)c1N	14%	-10%	x	6	13µM*	9%
O=S(=O)(c1ccc(F)cc1)n1ccc2cccnc21	x	6%	-100*	-5	-6%	5%
CN(C)c1ncc2nc(-c3ccc(Cl)cc3)c(=O)n(C)c2n1	-3%	x	x	x	x	-1%
CCCCCCCCCCCCCCC/C=C\[C@H](O)[C@@H](NC(=O)CCCCCCCCCCCCC)OC (tested in a mixture with another compound)	-17%	-11%	x	-3	x	x
Cc1cc(O)c(C2=Nc3ccccc3SC(c3ccc(Cl)cc3)C2)c(=O)o1 (centres undefined)	x	3%	-26	x	-4%	6%
COc1ccc(NS(=O)(=O)c2cc(C)ccc2OC)cc1OC	-2%	-4%	20	9	-3%	18%[38.3 µM]
CCCCCCCCc1nc(=S)[nH][nH]1	x	-23%	-6	4	16µM*	-2%
COc1ccc(S(=O)(=O)N2CCCC(C(=O)O)C2)cc1 (centres undefined)	5%	14%	u	-5	2%	-3%[38.3 µM]
CC(C)c1nc2ccccc2c2nnc(SCC(=O)NCc3ccco3)n12	-1%	1%	50	-4	-26%	22%[38.3 µM]
SMILES	ALOX15B inhib	ALOX12 inhib	PNC inhibitor	IMPase inh	HPGD block	IMPase Li inh
C[C@@H](C(=O)Nc1ccc2ccccc2c1)[C@@H]1C[C@@]1(C)[C@@H](NC(=O)c1cnccn1)c1ccccc1	11%	-17%	-20	x	u	-2%
O=C(CCc1ccc(S(=O)(=O)N2CCOCC2)cc1)OCc1nc2ccccc2s1	-3%	-12%	-4	12	-11%	12%[38.3 µM]
CCCCc1cc2c(cn1)=C(OC(=O)c1ccco1)C(C)(OC(=O)CC)C(=O)C=2 (centres undefined)	x	-2%[11.4 µM]	x	x	-13%	5%
C=CCn1c(SCC(=O)NCc2ccco2)nnc1-c1ccc2ccccc2n1	-20%	-8%	15	19	16µM*	17%[38.3 µM]
O[C@@H]([C@H](O)[C@@H](O)CBr)[C@@H](O)CBr	-2%	1%	x	x	0%	1%
Cn1c(=O)[nH]c(=O)c2c1nc(N1CCOCC1)n2CCSc1nc2ccccc2[nH]1	-3%	-6%	-4	-19	-10%	-15%[38.3 µM]
Cc1noc(NS(=O)(=O)c2ccc(NC(=O)COc3ccccc3Br)cc2)c1C	x	x	x	-6	x	x
CNc1nc(Sc2ccccc2)cc(C(F)(F)F)n1	11%	-4%	18	6	35µM*	32%[38.3 µM]
CCC(=O)Nc1ccc(SC#N)cc1C	-6%	2%	-8	0	-16%	-1%[38.3 µM]
COc1ccc(C2CC(c3c(O)cc(C)oc3=O)=NCCS2)c(OC)c1 (centres undefined)	-1%	-21%	-114*	5	16µM*	-7%[38.3 µM]
O=C1N=C(N2CCOCC2)S/C1=C\c1cccnc1	x	x	x	x	x	-2%
CN(C)c1ncc2nc(-c3cn(C)c4ccccc34)c(=O)n(C[C@H]3CCCO3)c2n1	3%	x	x	x	x	0%
O=C(N/N=C/c1ccsc1)c1cc(-c2ccncc2)nc2ccccc12	x	-4%	-114*	x	-8%	-8%
O=C1NC2(CCCc3ccccc32)C(=O)N1CCOc1ccc(Br)cc1 (centres undefined)	4%	-3%	-9	0	16µM*	20%[38.3 µM]
O=C(CSc1nc2cc(S(=O)(=O)N3CCOCC3)ccc2o1)Nc1c(F)cccc1F	x	x	x	x	x	-1%
COc1cccc(C2=NO[C@@H]3C(=O)N(c4ccc5c(c4)OCCO5)C(=O)[C@H]23)c1OC	-1%	-3%	-16	7	-13%	-6%[38.3 µM]
COC(=O)COc1ccc(NC(=O)C2CCCO2)cc1 (centres undefined)	17%	0%	-15	3	16µM*	28%[38.3 µM]
COc1cc(N=C(N)N=C(N)N)c2ncccc2c1	7%[11.4 µM]	-2%[11.4 µM]	x	x	-9%	-4%
CC1=NOC(=O)/C1=C\c1ccc(-c2cccc(Cl)c2)o1	2.5µM*	-26%	56	3	3.2µM*	10%[38.3 µM]
CCOC(=O)C1(C)C=C(Nc2cccc(C(=O)O)c2)C(=O)N1c1ccccc1 (centres undefined)	x	x	x	8	x	x
COc1ccc(-n2nnnc2S(=O)(=O)CC(=O)N2CCCCC2)cc1	-10%	-7%	-21	18	14µM*	19%[38.3 µM]
